# Assay outcomes from PubChem.
# Only a selection was taken, and hits are over-represented in it overall.
# RMI FANCM FP = inhibitors of human RMI core complex binding to FANCM MM2 | FP signal (polarization) at 33 µM | actives 0.58% (n = 70,000) | Fluorescence polarization, RMI core complex with F-MM2 peptide; active compounds read low; in the data active = FP signal below about 40
# * hit, by the source's call; ! = a repeat was not active.
SMILES,RMI FANCM FP
Cc1[nH]c2ccccc2c1C(c1ccco1)c1c(C)[nH]c2ccccc12,135
CSC1=N/C(=C\c2ccc(Cl)cc2)C(=O)N1Cc1ccco1,48
Cc1nc(Cl)c2c3c(sc2n1)CCCC3,57
O=C(Nc1cccc(C(F)(F)F)c1)c1ccc([N+](=O)[O-])o1,52
Cc1ccc(C(=O)Nc2nc3c(C)cc(C)cc3s2)cc1,60
Cc1ccc(C)c(OCCCC(C)(C)C(=O)O)c1,12*!
CCS(=O)(=O)N1CCCc2ccc(NS(=O)(=O)Cc3ccc(Cl)cc3)cc21,72
COc1ccc(S(=O)(=O)N2CCC(c3nc(-c4ccc(OC)cc4OC)no3)CC2)cc1,71
O=c1/c(=C\c2ccc(Cl)cc2)sc2nc(-c3ccc(Cl)cc3)nn12,59
COC(=O)CN(C(c1ccccc1)c1cc(Br)ccc1NS(=O)(=O)c1ccc(C)cc1)S(=O)(=O)c1ccc(C)cc1 (configuration not stated),60
Nc1c(C(=O)N2CCOCC2)sc(=S)n1-c1ccccc1F,64
COCCN1CCC(CNC(=O)C(=O)Nc2ccc(OC(F)(F)F)cc2)CC1,78
O=C(CN1C(=O)c2ccccc2C1=O)NCc1ccc2c(c1)OCO2,54
O=c1nc2s/c(=C/c3ccccn3)c(=O)n2nc1-c1ccccc1,21*
O=C1C(NS(=O)(=O)c2ccccc2)=CC(=NS(=O)(=O)c2ccc(F)cc2)c2ccccc21,58
CCOC(=O)CCC(=O)O[C@H]1[C@H](O[C@@H]2[C@@H](C)[C@H](O[C@H]3C[C@@](C)(OC)[C@@H](O)[C@H](C)O3)[C@@H](C)C(=O)O[C@H](CC)[C@@](C)(O)[C@H](O)[C@@H](C)C(=O)[C@H](C)C[C@@]2(C)O)O[C@H](C)C[C@@H]1N(C)C,-23*
NC(=O)C1Cc2ccccc2N1C(=O)Nc1cccs1 (configuration not stated),28*
OCC#CCSc1nc2ccccc2o1,57
CCCN1CCCc2cc(CCNS(=O)(=O)CC(C)C)ccc21,88
CC(C)c1nn(C(C)C)c(=O)c2c1cnn2C(C)(C)C,65
O=C(NCCc1ccccc1)C(=O)Nc1cccc(N2CCCS2(=O)=O)c1,65
Cn1nc(-c2ccccc2)cc1NC(=O)C1COc2ccccc2O1 (configuration not stated),58
CCOc1ccc(-c2cc3c(SCc4cccc(C)c4)nccn3n2)cc1Cl,81
COc1ccc(-c2cc(-c3ccc(OC)cc3)c3c(N)c(C(=O)c4ccc(Cl)cc4)sc3n2)cc1,500
Cc1nc(SCc2cccc(Cl)c2)[nH]c(=O)c1CC(=O)O,67
SMILES,RMI FANCM FP
COc1ccc(-c2cc(-c3ccc(C)c(C)c3)nc3sc(C(N)=O)c(N)c23)cc1,123
CCCN1CCCc2cc(CCNC(=O)COc3ccccc3F)ccc21,63
CCCN1CCCc2cc(CCNC(=O)OCC)ccc21,31*
O=C(CCS(=O)(=O)c1ccc(Cl)cc1)Nc1nnc(-c2ccc(F)cc2)o1,34*
Cc1oc2ccccc2c1CC(=O)Nc1ccc(C(C)(C)C)cc1,53
O=C(Cc1csc(Nc2cccc(C(F)(F)F)c2)n1)NCc1ccccn1,44
CC(/C=C1\SC(=S)N(CC(=O)N2c3ccccc3Sc3ccccc32)C1=O)=C\c1ccccc1,61
CC1(C)CCCC(C)(C)N1CC(O)COc1ccccc1Br (configuration not stated),69
COCCN1CCCc2ccc(NS(=O)(=O)Cc3ccc(Cl)cc3)cc21,-27*
O=C(CCCn1nc(-c2ccc(F)cc2)ccc1=O)Nc1ccc(Cl)c(Cl)c1,84
CC(C)(CCOC(=O)c1ccc([N+](=O)[O-])o1)Nc1ccc(C(F)(F)F)cc1[N+](=O)[O-],40*
COc1ccc(-c2nn(-c3ccccc3)cc2CN(Cc2ccccc2)C(=O)/C=C/C(=O)O)cc1,61
N#Cc1c(N)nc2c(c1-c1ccc(Cl)cc1)CCCC2,54
O=C1S/C(=C\c2ccccc2[N+](=O)[O-])C(=O)N1c1ccc(F)cc1,64
COc1cc(C2Sc3ccccc3N=C3c4ccccc4CCC32)cc(OC)c1OC (configuration not stated),57
CSc1ncc(C#N)c2nc(-c3ccc(N(C)C)cc3)nn12,-1*
O=C(NCC1CCCO1)C(=O)Nc1ccc(OC(F)(F)F)cc1 (configuration not stated),55
CCOc1cccc2cc(-c3csc(NC(=O)c4ccc(C(C)=O)cc4)n3)oc12,53
O=C(Nc1ccc(Br)cc1F)c1ccc(N2CCCCS2(=O)=O)cc1,58
NC(=O)c1ncn([C@H]2O[C@@H](CO)[C@H](O)[C@@H]2O)n1,54
COc1ccc(S(=O)(=O)NCCN2CCN(c3ccccc3)CC2)c(OC)c1,65
O=C(Nc1nc(-c2ccc3c(c2)OCCO3)cs1)c1c(F)cccc1F,64
Cc1cccc(NC(=O)NNC(=O)c2cccn(Cc3cccc(Cl)c3)c2=O)c1,72
CCOC(=O)C1=C(N)C(=O)N(c2ccccc2)C1,57
O=C1c2ccccc2C(=O)c2c1ccc(O)c2O,53
SMILES,RMI FANCM FP
COc1ccc(C2C(C#N)=C(C)NC(C)=C2C#N)cc1,45
O=C(Nc1nc(CN2CCc3ccccc3C2)cs1)c1ccco1,65
CC(=O)Nc1cccc(NC(=O)C(=O)NC2CCCC2)c1,56
O=C(Cn1cnc2c(cnn2C2CCS(=O)(=O)C2)c1=O)NC1CCCCC1 (configuration not stated),62
CCOC(=O)c1cc2cc(Cl)ccc2o1,53
Cc1noc(C)c1S(=O)(=O)N1CCC(C(=O)O)CC1,56
COc1ccc(-c2cc(-c3ccc(C)c(C)c3)nc3sc(C(=O)Nc4nsc(-c5ccc(Cl)cc5)n4)c(N)c23)cc1,78
O=C1C=CC(=NS(=O)(=O)c2cc([N+](=O)[O-])ccc2Cl)C=C1,42
Cn1c(=O)c2c(nc(N=Nc3c(O)[nH]c(=O)[nH]c3=O)n2C)n(C)c1=O,70
CCc1cc(S(=O)(=O)NCCN2CCOCC2)ccc1OC,65
COc1ccc(Nc2c(Cl)cc(OC)cc2Cl)cc1,58
CC(=O)OCC(=O)[C@@]1(O)CC[C@H]2[C@@H]3CCC4=CC(=O)CC[C@]4(C)[C@H]3C(=O)C[C@@]21C,58
Cc1cc(NC(=O)c2ccc([N+](=O)[O-])o2)n(-c2nc(-c3ccccc3)cs2)n1,59
CC(C)C(=O)N1CCc2ccc(NC(=O)Cc3ccc(F)cc3)cc2C1,66
NNc1nc2cc3c(cc2s1)OCCO3,-6*
COc1cc2cc(=O)[nH]c(C)c2cc1OC,50
CC(/C=C1\SC(=O)N(CC(=O)Nc2ccc(O)cc2)C1=O)=C\c1ccccc1,54
CC(C)(O)C#Cc1ccc(C#N)cc1,59
Cc1ccc(C)c(S(=O)(=O)N=C2C=C(Br)C(=O)c3ccccc32)c1,-1*
Cc1[nH]c2ccccc2c1C(c1ccc(C(C)C)cc1)c1c(C)[nH]c2ccccc12,29*
COc1ccc(C(CNC(=O)c2ccc(Br)o2)N2CCOCC2)cc1 (configuration not stated),51
O=c1cc(O)cc(/C=C/c2ccc(O)c(O)c2)o1,15*
C=CCn1c(SCC(=O)c2cc(C)n(-c3ccc(C)c(C)c3)c2C)nc2scc(-c3ccc(F)cc3)c2c1=O,86
COc1cc(-c2ccc(=O)n(CC(=O)Nc3ccc(F)cc3F)n2)cc(OC)c1OC,56
CC(Oc1ccccc1F)C(=O)NCCn1ncccc1=O (configuration not stated),62
COc1cccc(CSc2nc(CC(=O)Nc3nnc(C)s3)cc(=O)[nH]2)c1,34*
COc1ccc(CC(=O)Nc2sc3c(c2-c2nc4ccccc4s2)CCN(C(C)C)C3)cc1,55
Cc1ccc(S(=O)(=O)N=c2sc3cccc(C)c3n2C)cc1,55
Fc1ccc(-c2noc(-c3ccc4c(c3)CCO4)n2)cc1,59
